Test systems include HCT-15 colon; HT29 colon; SNB-75 CNS; SNB-19 CNS; U251 CNS; PC-3 prostate; SK-MEL-5 melanoma; UACC-62 melanoma; LOX IMVI melanoma; SK-MEL-28 melanoma.
Holding throughout (assay): NCI-60 one-dose screen, 48 h (100 = growth as untreated, 0 = no growth, -100 = all killed)
Settings in all cases: 10 µM unless noted

About 83,000 compounds went through this panel and 20% of them were active in at least one assay; those are over-represented in the sample as a whole.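 Single-concentration screen, 48 h exposure, 96-well plates. Endpoint: percent growth. Below 10 = active.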 A number with no mark means an inactive call. The source made the active and inactive calls.

Regarding `O=C(CN1CCN(c2cc(=O)n(-c3ccccc3)c3ccccc23)CC1)Nc1nc(-c2ccccc2)cs1`, the growth in the assay with HCT-15 colon is 25.2%; in the assay on HT29 colon, 73%; in the assay on SNB-75 CNS it was 71.6%; in the assay on SNB-19 CNS, 85.2%; in the assay with U251 CNS, 59.2%; in the assay on PC-3 prostate it was 32.5%. The growth is 5.29% (active) in the assay with SK-MEL-5 melanoma, 63.9% with UACC-62 melanoma, 49.4% in the assay on LOX IMVI melanoma and 71.2% with SK-MEL-28 melanoma.
For `O=C1/C(=C/C=C/c2ccco2)SC(=S)N1C1CCCCC1`, the growth in the assay on HCT-15 colon is 79.2%; with HT29 colon, 85.3%; with SNB-75 CNS it was 103%; with SNB-19 CNS it was 93.9%; in the assay with U251 CNS, 84%; with PC-3 prostate, 92.9%. The growth with SK-MEL-5 melanoma is 58.4%; in the assay on UACC-62 melanoma it was 56.7%; in the assay on LOX IMVI melanoma, 103%; in the assay with SK-MEL-28 melanoma it was 72.5%.
Take `COc1ccc(-c2nc(C(Cl)Cl)nc3cc(-c4ccccc4)nn23)cc1`: the growth is 4.52% (active) with HCT-15 colon; -20.2% (active) in the assay with HT29 colon; -9.44% (active) in the assay with SNB-75 CNS; 5.79% (active) with SNB-19 CNS; -51.7% (active) with U251 CNS; 35.5% in the assay on PC-3 prostate. The growth in the assay on SK-MEL-5 melanoma is 34.1%; in the assay with UACC-62 melanoma, 37.9%; with LOX IMVI melanoma it was 23.7%; with SK-MEL-28 melanoma, -46.4% (active).
Take `CNC(=O)c1cc(Oc2ccc3nc(NC(=O)c4ccc(N5CCOCC5)c(C(F)(F)F)c4)sc3c2)ccn1`: the growth in the assay with HCT-15 colon is 51.5%; in the assay with HT29 colon, 48.5%; in the assay with SNB-75 CNS, 96.2%; with SNB-19 CNS, 86.6%; in the assay with U251 CNS it was 65.6%; with PC-3 prostate it was 59%. Besides, the growth was 28.8% in the assay on SK-MEL-5 melanoma, 47.7% with UACC-62 melanoma, 76.3% with LOX IMVI melanoma and 86.1% with SK-MEL-28 melanoma.
Turning to `CCOC(=O)c1c(Nc2ccccc2)nn2c(-c3ccccc3)ccnc12`, the growth with HCT-15 colon was 63.3%; in the assay with HT29 colon, 84.4%; in the assay with SNB-75 CNS, 67.1%; in the assay with SNB-19 CNS it was 98.3%; in the assay with U251 CNS it was 90.8%; in the assay with PC-3 prostate, 92.8%. The growth in the assay on SK-MEL-5 melanoma was 78.5%; in the assay with UACC-62 melanoma, 87.7%; in the assay on LOX IMVI melanoma, 83%; in the assay with SK-MEL-28 melanoma, 101%.
`Cc1ccc(NC(=O)N[C@@H](Cc2cc(F)cc(F)c2)C(=O)NC2C(=O)N3C[C@H](O)C[C@H]3C(=O)N3CCCC[C@H]3C(=O)N[C@@H](CO)C(=O)N3C[C@H](C)C[C@H]3C(=O)O[C@H]2C)c(F)c1` (stereo not given in full): the growth with HCT-15 colon was 106%; with HT29 colon, 42.8%; in the assay on SNB-75 CNS, 27.4%; in the assay with SNB-19 CNS it was 27.1%; with U251 CNS it was 29.3%; in the assay with PC-3 prostate, 20%. Moreover, the growth with SK-MEL-5 melanoma was 21.5%; in the assay on UACC-62 melanoma, 30.9%; in the assay on LOX IMVI melanoma, 28.1%; in the assay on SK-MEL-28 melanoma, 47.4%.
Take `COc1cc(OC)cc(C(=O)Nc2cccc(C#Cc3cccc4[nH]nc(N)c34)c2)c1`: the growth with HCT-15 colon is 31.1%; in the assay on HT29 colon, 7.34% (active); in the assay on SNB-75 CNS it was -18.6% (active); with SNB-19 CNS, 57.2%; in the assay with U251 CNS it was 22.5%; in the assay with PC-3 prostate it was 31.9%. Further, the growth with SK-MEL-5 melanoma is -32.6% (active); with UACC-62 melanoma, 23.1%; in the assay with LOX IMVI melanoma, 31.9%; in the assay on SK-MEL-28 melanoma, 50.3%.
With `CC1(C)CC[C@]2(C(=O)N3CCOCC3)CC[C@]3(C)C(=CC[C@@H]4[C@@]5(C)C/C(=C/c6ccco6)C(=O)C(C)(C)[C@@H]5CC[C@]43C)[C@@H]2C1`, the growth was 81.5% in the assay on HCT-15 colon; 82.7% in the assay with HT29 colon; 28.6% in the assay with SNB-75 CNS; 100% in the assay with SNB-19 CNS; 101% with U251 CNS; 60.3% in the assay on PC-3 prostate. Further, the growth was 94.2% in the assay on SK-MEL-5 melanoma, 80.3% with UACC-62 melanoma, 63.9% in the assay on LOX IMVI melanoma and 91.6% with SK-MEL-28 melanoma.
For the molecule `COc1c(N2CC3CCCNC3C2)c(F)cc2c(=O)c(C(=O)N/N=C/c3ccc4c(c3)OCO4)cn(C3CC3)c12` (stereo not given), the growth with HCT-15 colon was 3.7% (active); in the assay with HT29 colon, -19.2% (active); in the assay on SNB-75 CNS it was 102%; with SNB-19 CNS, 80.5%; with U251 CNS it was 12.4%; in the assay with PC-3 prostate, 60.1%. Besides, the growth was 22.8% in the assay with SK-MEL-5 melanoma, 90.7% in the assay on UACC-62 melanoma, -64.3% (active) in the assay on LOX IMVI melanoma and 96.5% with SK-MEL-28 melanoma.
For the molecule `NC(N)=Nc1ccc(Oc2ccc(Nc3ccc(Cl)c(C(F)(F)F)c3)cc2)cc1`, the growth in the assay on HCT-15 colon is 37%; in the assay with HT29 colon, 13.7%; with SNB-75 CNS it was 95.2%; in the assay with SNB-19 CNS, 3% (active); with U251 CNS, 3.48% (active); in the assay on PC-3 prostate, 32.5%. The growth with SK-MEL-5 melanoma was 8.32% (active); in the assay with UACC-62 melanoma, 38.2%; in the assay with LOX IMVI melanoma, -96% (active); in the assay with SK-MEL-28 melanoma, 56.6%.
Take `COc1ccc2[nH]cc(/C=N/Nc3nc4ccccc4s3)c2c1`: the growth was 22.9% with HCT-15 colon; 59.9% in the assay with HT29 colon; 66.5% in the assay on SNB-75 CNS; 80% in the assay on SNB-19 CNS; 55.7% in the assay on U251 CNS; 33.2% in the assay on PC-3 prostate. Further, the growth in the assay on SK-MEL-5 melanoma was 83.7%; in the assay with UACC-62 melanoma, 73.1%; in the assay on LOX IMVI melanoma, 30.7%; with SK-MEL-28 melanoma it was 83.1%.
As for `NC(=O)c1c(NC(=O)c2ccccc2C(F)(F)F)sc2c1CCC(=O)C2`, the growth was 10.7% with HCT-15 colon; 18.7% in the assay on HT29 colon; 44.8% with SNB-75 CNS; 20.8% in the assay on SNB-19 CNS; 14.3% with U251 CNS; 17.5% in the assay on PC-3 prostate. Further, the growth is -59.5% (active) with SK-MEL-5 melanoma, 10.4% in the assay on UACC-62 melanoma, 19.7% in the assay on LOX IMVI melanoma and 42.4% in the assay with SK-MEL-28 melanoma.
As to `CC[C@H](CO)Nc1ccc2ncc(C#Cc3cncc(C(=O)Nc4ccc(CN5CCN(C)CC5)c(C(F)(F)F)c4)c3)n2n1`, the growth in the assay with HCT-15 colon is -38.1% (active); in the assay on HT29 colon it was -35.6% (active); in the assay on SNB-75 CNS it was -91.3% (active); with SNB-19 CNS it was -22.4% (active); in the assay with U251 CNS, -85.3% (active); in the assay with PC-3 prostate, -31.7% (active). The growth in the assay on SK-MEL-5 melanoma is -95.4% (active); in the assay on UACC-62 melanoma, -57.7% (active); in the assay with LOX IMVI melanoma, -98.8% (active); with SK-MEL-28 melanoma, -79.9% (active).

The values are drawn from PubChem BioAssay (NCI).
